The record followed here is the antibiotic and cytotoxicity screens of Wong et al. (2023).

Among all 39,000 compounds or so, about 1,500 (3.8%) were called active. Many of the other results were omitted from the sample, so actives are more common in it than they were.

For this experiment, the system named is HSkMC (human skeletal muscle cells). Nature of the experiment: cytotoxicity call (relative viability < 0.9). The following applies: 10 µM.
With `C[C@H](CO)N1C[C@H](C)[C@@H](CN(C)S(=O)(=O)c2ccc(Cl)cc2)Oc2c(NC(=O)Nc3ccc(C(F)(F)F)cc3)cccc2C1=O`, the cytotoxicity call was “inactive”.

As for `C#CC1(O)CCC2C3CCC4=CCCCC4C3C(=C)CC21CC` (stereo not drawn), the cytotoxicity call is “inactive”.

Take `CC(C)(C)NCC(O)COc1ccccc1C1CCCC1.O=S(=O)(O)O` (stereo not drawn): the cytotoxicity call was “inactive”. `C[C@H]1O[C@@H](O[C@H]2[C@@H](O)C[C@H](O[C@H]3[C@@H](O)C[C@H](O[C@H]4CC[C@@]5(C)[C@H](CC[C@@H]6[C@@H]5CC[C@]5(C)[C@@H](C7=CC(=O)OC7)CC[C@]65O)C4)O[C@@H]3C)O[C@@H]2C)C[C@H](O)[C@@H]1O`: the cytotoxicity call is “active”. Then `O=C(C[C@@H]1CC[C@H](NC(=O)Nc2ccc3c(c2)OCO3)[C@H](CO)O1)NCCCN1CCOCC1`, with “inactive”; and `C[C@@H]1CN([C@H](C)CO)C(=O)CCCn2cc(nn2)CO[C@H]1CN(C)S(=O)(=O)c1cn(C)cn1`, with “inactive”. Regarding `C[C@@H]1CN([C@H](C)CO)C(=O)Cc2cc(NC(=O)CCCN(C)C)ccc2O[C@H]1CN(C)Cc1ccc(Oc2ccccc2)cc1`, the cytotoxicity call was “inactive”. In the case of `C[C@H](CO)N1C[C@H](C)[C@@H](CN(C)S(=O)(=O)c2cn(C)cn2)Oc2ccc(NC(=O)CCC(F)(F)F)cc2CC1=O`, the cytotoxicity call was “inactive”. For `CC(/C=C/C(=O)NO)=C\c1ccccc1OCc1cn(CCNC(=O)[C@@H](NS(=O)(=O)c2ccc(C)cc2)C(C)C)nn1` the value was “inactive”; for `O=C(C[C@@H]1C[C@@H]2c3cc(NC(=O)C4CCOCC4)ccc3O[C@@H]2[C@H](CO)O1)NCCN1CCCCC1`, “inactive”.

`CO[C@@H]1CN(C)C(=O)c2ccc(NC(=O)C3CCOCC3)cc2OC[C@@H](C)N(C(=O)C2CCOCC2)C[C@H]1C`: the cytotoxicity call was “inactive”. Consider `C[C@@H]1CN([C@@H](C)CO)C(=O)c2cc(NS(=O)(=O)c3ccc(Cl)cc3)ccc2O[C@H]1CN(C)Cc1ccc(C(F)(F)F)cc1`, for which the cytotoxicity call is “inactive”. For `CO[C@@H]1CN(C)C(=O)c2ccc(NS(C)(=O)=O)cc2OC[C@@H](C)N(S(C)(=O)=O)C[C@H]1C` the value was “inactive”; for `C[C@@H]1CN([C@H](C)CO)C(=O)c2cc(NC(=O)Nc3ccc4c(c3)OCO4)ccc2O[C@@H](C)CCCCO[C@H]1CN(C)Cc1ccccc1`, “inactive”; for `C[C@@H]1CN([C@@H](C)CO)C(=O)c2cc(NC(=O)Nc3ccc(F)cc3)ccc2O[C@H]1CN(C)Cc1ccc(-c2ccccc2)cc1`, “active”. For `CN(Cc1ccc(/C=C/C(=O)Nc2ccc(-c3ccccc3)cc2N)cc1)CC12CC3CC(CC(C3)C1)C2` the value was “active”; for `c1ccc2c(c1)[nH]c1ncccc12`, “inactive”.

`COc1ccc2c3c(n(c2c1)C)[C@@H](CO)N(C[C@]13CN(C1)C(=O)Nc1cccc(c1)F)C(=O)C1CCOCC1`: the cytotoxicity call was “inactive”.

`COc1ccc(S(=O)(=O)N(C)C[C@H]2Oc3c(NC(=O)NC(C)C)cccc3C(=O)N([C@H](C)CO)C[C@H]2C)cc1`: the cytotoxicity call is “inactive”. In the case of `CNC(=O)c1ccc(Nc2ncc(C(F)(F)F)c(NCc3nccnc3N(C)S(C)(=O)=O)n2)cc1`, the cytotoxicity call is “active”. Then `Cc1cc([N+](=O)[O-])nn1CC(=O)N1CCOCC1`, with “inactive”. Then `Nc1nc(=O)c2nc(C(=O)O)cnc2[nH]1`, with “inactive”; and `C=CC[C@@H](CC(=O)N(CCO)Cc1ccccc1)C(=O)N[C@@H](COC(=O)[C@H](CC=C)CC(=O)OC(C)(C)C)Cc1c[nH]c2ccccc12`, with “inactive”; and `COc1ccc(NC(=O)Nc2ccc3c(c2)C(=O)N([C@H](C)CO)C[C@@H](C)[C@@H](CN(C)C(=O)Nc2cccc4ccccc24)O3)cc1`, with “active”. In the case of `Cc1ccc(S(=O)(=O)N[C@@H]2CC[C@@H](CC(=O)N3CCC(Cc4ccccc4)CC3)O[C@H]2CO)cc1`, the cytotoxicity call was “inactive”. For `CO[C@@H]1CN(C)C(=O)c2ccc(NS(=O)(=O)c3cn(C)cn3)cc2OC[C@H](C)N(Cc2cccc(F)c2)C[C@@H]1C` the value was “inactive”; for `C[C@@H]1CN([C@H](C)CO)C(=O)c2ccccc2-c2ccccc2CO[C@@H]1CN(C)Cc1cccc(C(F)(F)F)c1`, “inactive”; for `O=C(C[C@@H]1CC[C@H]2[C@@H](COC[C@H](O)CN2S(=O)(=O)c2ccccc2)O1)NCCN1CCCC1`, “inactive”. `CC12CC3(C)CC(C)(C1)CC(C/N=C/c1ccc(O)cc1)(C2)C3`: the cytotoxicity call was “inactive”. On to `C[C@@H]1CN([C@H](C)CO)C(=O)c2cc(NS(=O)(=O)c3ccccc3)ccc2O[C@@H](C)CCCCO[C@@H]1CN(C)Cc1ccc2c(c1)OCO2`, for which the cytotoxicity call is “inactive”. With `C[C@@H]1CN([C@@H](C)CO)C(=O)Cc2cc(NC(=O)Nc3ccc(C(F)(F)F)cc3)ccc2O[C@@H]1CN(C)C(=O)Nc1ccc(F)cc1`, the cytotoxicity call is “active”. For `NC(=O)C1N=CN([C@@H]2O[C@H](CO)[C@@H](O)[C@H]2O)C1=O` (stereo partly drawn) the value was “inactive”; for `CC(C)CCCC(C)C1CCC2C3CCC4CC(O)CCC4(C)C3CCC12C` (stereo not drawn) [5alpha-CHOLESTANOL ], “inactive”.

For `CCNC(=O)c1cc2c(c(-c3cccc(-c4cccc(F)c4)c3)n1)[C@H](CCO)N([S@@](=O)C(C)(C)C)C2`, the cytotoxicity call is “inactive”. `C[C@@H]1CN([C@H](C)CO)C(=O)c2cccc(NC(=O)Nc3ccc(C(F)(F)F)cc3)c2O[C@H]1CN(C)Cc1ccc(Oc2ccccc2)cc1`: the cytotoxicity call is “active”. For the compound `C[C@H](CO)N1C[C@H](C)[C@H](CN(C)Cc2ccc(C(F)(F)F)cc2)Oc2ccc(NS(=O)(=O)c3ccc(Cl)cc3)cc2CC1=O`, the cytotoxicity call is “active”. For `C[C@@H]1CCCCO[C@H](CN(C)C)[C@H](C)CN([C@@H](C)CO)C(=O)c2cc(NC(=O)Nc3cccc4ccccc34)ccc2O1` the value was “inactive”. For the compound `CN1C(=O)c2cc(NC(=O)Nc3cccc(C#N)c3)ccc2OC[C@H]2O[C@@H](CC(=O)Nc3ccc4c(c3)CCC4)CC[C@@H]21`, the cytotoxicity call was “inactive”. Turning to `C[C@H]1CN([C@@H](C)CO)C(=O)c2cc(NS(=O)(=O)c3ccc(Cl)cc3)ccc2O[C@H]1CN(C)C(=O)Nc1cccc2ccccc12`, the cytotoxicity call was “inactive”. As for `COc1ccc(NC(=O)N(C)C[C@@H]2OCCCC[C@@H](C)Oc3ccc(NS(=O)(=O)c4ccccc4)cc3C(=O)N([C@@H](C)CO)C[C@H]2C)cc1`, the cytotoxicity call is “inactive”.

Regarding `COCC(=O)N1CC[C@]2(CC1)CN([C@@H](CO)c1c2c2ccc(cc2n1C)OC)C(=O)CN1CCOCC1`, the cytotoxicity call was “inactive”. For `C[C@H]1CCCCO[C@@H](CN(C)S(C)(=O)=O)[C@@H](C)CN([C@@H](C)CO)C(=O)c2cc(N(C)C)ccc2O1` the value was “inactive”.

Regarding `C[C@@H]1CN([C@H](C)CO)C(=O)c2cccc(NC(=O)Nc3ccc(F)cc3)c2O[C@H]1CN(C)Cc1ccc(-c2ccccc2)cc1`, the cytotoxicity call was “inactive”.

On to `Cc1ccc(S(=O)(=O)Nc2ccc3c(c2)C(=O)N([C@H](C)CO)C[C@@H](C)[C@H](CN(C)Cc2ccc(Cl)c(Cl)c2)OCCCC[C@@H](C)O3)cc1`, for which the cytotoxicity call was “inactive”. Then `C[C@@H]1CCCCO[C@@H](CN(C)S(=O)(=O)c2cccs2)[C@@H](C)CN([C@H](C)CO)C(=O)c2cc(NC(=O)Nc3ccc(C(F)(F)F)cc3)ccc2O1`, with “inactive”; and `C=C1[N-]O[N+](O)=C1CN(Cc1c(C)no[n+]1[O-])OC(C)=O`, with “inactive”; and `C[C@H]1CCCCO[C@H](CN(C)Cc2ccc3c(c2)OCO3)[C@@H](C)CN([C@@H](C)CO)C(=O)c2cc(NC(=O)Nc3cccc4ccccc34)ccc2O1`, with “inactive”. As for `C=C(C)C1CCC2(C(=O)O)CCC3(C)C(CCC4C5(C)CCC(O)C(C)(C)C5CCC43C)C12` (stereo not drawn), the cytotoxicity call was “inactive”. Then `Cc1noc(C)c1NC(=O)N(C)C[C@H]1OCCCC[C@@H](C)Oc2ccc(NS(=O)(=O)c3ccccc3)cc2C(=O)N([C@H](C)CO)C[C@H]1C`, with “inactive”. Turning to `C[C@@H]1CCCCO[C@@H](CN(C)C(=O)C2CCCCC2)[C@H](C)CN([C@H](C)CO)C(=O)c2cc(NC(=O)Nc3ccc(C(F)(F)F)cc3)ccc2O1`, the cytotoxicity call is “inactive”.

As to `CCCCCc1ccccn1`, the cytotoxicity call was “inactive”. `Nc1cnc2ncc(N)cc2c1`: the cytotoxicity call was “inactive”.

`CCOC(=O)[C@H]1C/C=C/C[C@H](C(=O)OCC)C(=O)O[C@H]2[C@@H](OC)O[C@H](CO)[C@@H](OC(=O)Nc3ccc(OC)cc3)[C@@H]2OC1=O`: the cytotoxicity call is “inactive”. On to `Cc1cc(C(=O)Nc2cccc3c2O[C@@H](CN(C)Cc2ccc(Oc4ccccc4)cc2)[C@H](C)CN([C@H](C)CO)C3=O)n(C)n1`, for which the cytotoxicity call was “inactive”.

As to `Cc1cc(-c2ccccc2)nc(SCc2ccccc2)c1C#N`, the cytotoxicity call is “inactive”.

With `N#Cc1c(N)nc(SCc2csc(-c3ccc(Cl)cc3)n2)c(C#N)c1-c1ccc(OCCO)cc1`, the cytotoxicity call is “active”. As for `C[C@H](CO)N1C[C@H](C)[C@@H](CN(C)S(=O)(=O)c2ccc(F)cc2)OCCCC[C@H](C)Oc2ccc(NC(=O)c3ccccc3)cc2C1=O`, the cytotoxicity call is “inactive”.

As for `C[C@@H]1CN([C@@H](C)CO)C(=O)Cc2cc(NS(=O)(=O)c3ccccc3)ccc2O[C@@H]1CN(C)Cc1ccc(Oc2ccccc2)cc1`, the cytotoxicity call is “active”. For `C[C@@H]1CN([C@H](C)CO)C(=O)c2cccc(NC(=O)c3ccc(-c4nccs4)cc3)c2O[C@@H]1CN(C)C(=O)Nc1ccc(C(F)(F)F)cc1` the value was “active”; for `COc1ccc(NC(=O)Nc2ccc3c(c2)C(=O)N([C@@H](C)CO)C[C@H](C)[C@@H](CN(C)C(=O)Nc2ccc(F)cc2)OCCCC[C@H](C)O3)cc1`, “inactive”. For `C[C@@H]1CN([C@H](C)CO)C(=O)c2cc(NC(=O)Nc3ccc(F)cc3)ccc2O[C@H]1CN(C)C(=O)Nc1cccc2ccccc12`, the cytotoxicity call is “inactive”. For `C[C@H](CO)N1C[C@H](C)[C@H](CN(C)Cc2ccccc2)OCCCC[C@H](C)Oc2ccc(NC(=O)Nc3cccc4ccccc34)cc2C1=O` the value was “inactive”; for `CC(C)NC(=O)N(C)C[C@@H]1Oc2ccc(NS(=O)(=O)c3cccs3)cc2CC(=O)N([C@@H](C)CO)C[C@H]1C`, “inactive”; for `COCC(=O)Nc1ccc2c(c1)C(=O)N(C)C[C@@H](OC)[C@H](C)CN(C(=O)CN1CCOCC1)[C@H](C)CO2`, “inactive”. Turning to `CO[C@@H]1CN(C)C(=O)c2ccc(NC(=O)NC(C)C)cc2OC[C@@H](C)N(Cc2ccc(-c3ccccn3)cc2)C[C@@H]1C`, the cytotoxicity call is “inactive”. For `O=C1CN(S(=O)(=O)Cc2ccccc2)C[C@@H]2[C@H](c3ccc(C#Cc4ccc(F)cc4)cc3)[C@H](CO)N12` the value was “active”; for `O=C(C[C@@H]1C[C@@H]2c3cc(NS(=O)(=O)c4ccccc4)ccc3O[C@@H]2[C@H](CO)O1)NCC(F)(F)F`, “inactive”.

As for `C[N+](C)(CCOc1ccccc1)Cc1ccccc1.O=C(O)c1cc2ccccc2c(Br)c1O`, the cytotoxicity call is “inactive”.
